Bioassay records deposited in PubChem by several laboratories.
VLA-4 inh = inhibition in a human VLA-4 binding assay; P13612; VLA-4 expressing cells, ligand binding flow cytometry; inhibition, % (about 7 µM as worked out from the volumes in the protocol); 330,000 tested, 0.2% active; AID 2557; in the data active = inhibition above about 50%
NTR1 agonist = NTR1 (human) agonism | P30989 | NTR1-U2OS beta-arrestin-GFP spot imaging, agonist mode | activation, % at 20 µM | 330,000 tested, 0.17% active | AID 493036;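 active = activation at or above 40% of the spot to cytoplasm intensity ratio, with at least 20 cells analyzed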;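 also: 0% = DMSO without peptide and 100% = 100 nM NTR1 peptide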
AI-2 QS modul = Vibrio harveyi AI-2 quorum sensing modulation; Vibrio harveyi JMH597 AI-2 luminescence/OD600 ratio, 9 h; hits give low values; strain lacks LuxN and CqsS sensors; 0 = neutral-control median; activity change, % at 7.5 µM; 300,000 tested, 0.4% active; in the data active = activity change below about -75%, passing the limit was not always enough;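 also: luminescence divided by OD600 gain over 9 h not by final OD600 alone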
DSG3 Ab inh = blocks pemphigus antibody binding to human desmoglein-3; P32926; 310,000 tested, 0.48% active; AID 588358; binding (percent of control), % at 10 µM; DSG3-coupled beads, scFv-anti-DSG3-GFP binding, flow cytometry; hits give low values;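 active = binding more than 3 SD below its plate's average and above zero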;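 also: hits lower antibody fragment binding to DSG3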
VLA-4 allo CP = confirmation of allosteric modulators of human VLA-4 integrin. shares compounds with VLA-4 inh. U937 cells, HUTS-21 LIBS mAb binding, flow cytometry; LDV ligand present at threefold Kd. inhibition, % at 6.7 µM. 1,300 tested, 2% active. AID 2813; in the data active = inhibition above about 40%;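 also: 0% = ligand without compound and 100% = no ligand background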
* = called active by the depositor; x = no result shown. Shown are actives, neighbours in structure and some others; about 1.1% of the full set was active somewhere.

SMILES	VLA-4 inh	NTR1 agonist	AI-2 QS modul	DSG3 Ab inh	VLA-4 allo CP
O=C(N/N=C/c1ccc(Cl)c([N+](=O)[O-])c1)c1cc(-c2ccccc2)nc2ccccc12	56*	0	12	84	5
COc1ccc([C@H]2C(C(=O)O)=C[C@@H](C(C)(C)C)N2S(=O)(=O)c2ccccc2)cc1	-14	-1	x	103	-1
CSC(=NNC(=O)c1ccccc1O)SC	88*	0	-9	94	5
CCc1nc(NCC2CC2)c2nnn(Cc3ccccc3)c2n1	x	x	x	106	x
O=C(Nc1cccc([N+](=O)[O-])c1)c1ccc([N+](=O)[O-])o1	x	x	x	102	x
Cc1c(S(=O)(=O)N2CCC(C)CC2)c(=O)n(C)c(=O)n1C	50*	-1	-22	116	3
CN1CC(=O)Nc2ccccc2C1=O	42	0	31	89	-10
Cc1onc(-c2ccccc2)c1C(=O)Nc1ccc(Br)cc1Cl	-2	5	11	98	x
COc1cccc(N(C(=O)CS(=O)CC(=O)Nc2ccc(F)cc2)C(C(=O)NC2CCCCC2)c2cccs2)c1 (stereo unspecified)	43	-1	17	97	5
CC1CC(C)CN(C(=O)CN2C(=O)NC3(CCCCCC3)C2=O)C1 (stereo unspecified)	4	-1	x	102	x
COc1ccc2nc(NC(=O)Nc3ccccc3)sc2c1	-13	0	19	107	x
Nc1cc(S(=O)(=O)Nc2ccc(Br)cc2)ccc1Cl	-2	4	-76*	99	6
O=C(Oc1c(Cl)cc(Cl)c2cccnc12)c1cccs1	16	2	8	100	x
COc1ccc(-c2cc(-c3ccc(C)cc3)n[nH]2)c(O)c1	5	11	44	115	x
CCCCOc1ccc(C(=O)OCC(=O)N2CCCCCC2)cc1	10	2	x	96	3
OCCNc1ncnc2c1nnn2Cc1ccccc1Cl	x	x	x	95	x
CN1C(=O)C(C)(C)c2cc(S(=O)(=O)N3CCN(c4ccccc4F)CC3)ccc21	-5	1	25	93	3
N#Cc1ccc(-c2ccc(F)cc2)nc1Oc1ccccc1	-1	2	25	83	x
C=CCCC(=O)N1C[C@H]2CON(C)[C@H]2C[C@H]1c1ccc(Br)cc1	x	x	x	96	x
CC1(C)CC(NCCN2CCN(C3=CC(=C(C#N)C#N)CC(C)(C)C3)CC2)=CC(=C(C#N)C#N)C1	50*	1	16	100	5
COc1ccc(S(=O)(=O)Nc2ncccn2)cc1	6	-1	3	104	3
Cc1ccc(C(=O)CN2C(=O)NC3(CCc4ccccc43)C2=O)s1 (stereo unspecified)	-1	-2	x	101	x
CCN(C[C@H]1N[C@@](Cc2ccccc2)(C(=O)OC)[C@H]2C(=O)N(Cc3ccccc3)C(=O)[C@@H]12)C(=O)c1ccccc1	50*	3	x	103	4
CCc1cc2c(=O)n3c(nc2s1)-c1[nH]c2ccc(OC)cc2c1CC3	45	-1	21	93	-9
CN(C)c1ccc(NC(=O)COC(=O)c2ccc3c(c2)OCO3)cc1	9	4	x	85	x
SMILES	VLA-4 inh	NTR1 agonist	AI-2 QS modul	DSG3 Ab inh	VLA-4 allo CP
COc1ccc2sc(-c3ccccc3OC)c(-c3ccc(OCCN4CCOCC4)cc3)c2c1	x	6	x	101	2
S=c1[nH]nc(C2CCCCC2)n1/N=C/C(Cl)=C\c1ccccc1	4	16	21	x	x
CC(C)(C)[C@H]1C=C(C(=O)Nc2ccccc2)O[C@@H](OCCCCO)C1	21	2	16	98	7
Cc1ccc(S(=O)(=O)CCC(=O)OC2CC(C)OC2=O)cc1 (stereo unspecified)	-3	-2	x	100	x
O=C(NCc1ccco1)Nc1ccc([N+](=O)[O-])cc1	29	0	3	99	x
COc1cc(C(=O)NCc2ccc3c(c2)OCO3)c([N+](=O)[O-])cc1OC	10	0	14	121	x
COc1ccc(S(=O)(=O)N2CCN(CC(=O)Nc3ccccc3Cl)CC2)cc1	1	3	8	107	x
COc1cc2cc[n+](Cc3ccc([N+](=O)[O-])cc3)cc2cc1OC	10	0	19	103	x
N#Cc1ccc(-c2nc3ccc(Br)cn3c2Cc2ccccc2)cc1	x	x	x	110	x
